# Data from PubChem BioAssay AID709 (SRMLSC, 2007).
# The campaign covered roughly 65,000 compounds. About 3,600 (5.5%) were called active. What follows is part of a selection rich in actives, with near analogues and random picks from the rest. Unmarked numbers belong to inactive results.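 Rule for the calls: active = at 10 µM, mean starting fluorescence two-fold or more over control wells; inactive = the rest.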
# Experiment: intrinsic fluorescence of library compounds, ex339/em460 – biochemical, MLSMR library, data from DPM-DC assay, artefact control, profiling panel (AID 709);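 note: signal is the first read of a kinetic run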
# Conditions: compound autofluorescence, ex339/em460 nm, NADH buffer; at 10 µM; stronger effect = higher value; 1 = no-compound wells, NADH background
row,SMILES,fluorescence fold increase
1,O=C(O)CC(c1ccccc1)n1cnnn1 (stereo not drawn),1.14
2,Cc1ccccc1NC(=O)Cc1nnc(SCC(=O)N2CCN(c3ccccc3)CC2)n1C,1
3,O=C(Cn1cnc2c(nnn2-c2ccccc2)c1=O)N1CCC(Cc2ccccc2)CC1,1.07
4,O=C(CSc1nc(-c2ccco2)cc(C(F)(F)F)n1)NCc1cccs1,1.14
5,Cc1nc2nc(COc3ccccc3)[nH]n2c(=O)c1C,1.17
6,COc1ccc(NS(=O)(=O)c2ccc(NC(=O)C(C)(C(F)(F)F)C(F)(F)F)cc2)nn1,1.11
7,O=C(NCc1ccc(Cl)cc1)c1cc2c(nc3sccn32)s1,2.6 (active)
8,CCOc1ccc2c(c1)cc(CN(C(=O)CC)C1CCCCC1)c1nnnn12,1.21
9,Clc1cccc(-c2nc3nc4ccccc4nc3n2Cc2ccco2)c1,1.65
10,COc1cccc(-c2cc3nc4c(c(N5CCC6(CC5)OCCO6)n3n2)CCCC4)c1,1.74
11,C=CCNC(=O)CCCOc1cccc(C)c1,1.09
12,O=S(=O)(O)c1nc2ccccc2n1Cc1ccc(Cl)cc1,1.22
13,CCCCNc1nc2ccccc2nc1NS(=O)(=O)c1cccs1,1.35
14,O=C(CC1OC(=O)c2ccccc21)NC1CCCCC1 (stereo not drawn),1.08
15,O=C(CCc1ccccc1)Nc1cccc(-c2nnc(-c3ccco3)o2)c1,1.31
16,Cc1cc2cc(CN(Cc3cccs3)Cc3nnnn3CC3CCCO3)c(=O)[nH]c2cc1C (stereo not drawn),1.42
17,CC(C)OC(=O)C(C#N)c1nc2ccccc2nc1N1CCN(Cc2ccccc2)CC1 (stereo not drawn),1.82
18,CC(=O)OCc1cc2cc(C)ccc2[nH]c1=O,1.43
19,COc1cccc(-n2cc(C(=O)O)c3ccccc3c2=O)c1,1.36
20,O=C(Cn1c(=S)nc2ccccn21)N1CCc2ccccc2C1,1.17
21,CC(=O)Nc1ccc(-c2cn3cccnc3n2)cc1,5.32 (active)

row,SMILES,fluorescence fold increase
1,N#Cc1c(N)sc2c1CCN(C(=O)OCc1ccccc1)C2,1.12
2,Cc1ccccc1S(=O)(=O)Cc1ccc(C(=O)NCCN2CCCCC2C)o1 (stereo not drawn),1.1
3,Cc1noc(COc2ccccc2OCC(O)CNC(C)(C)C)n1 (stereo not drawn),1.04
4,CC1(C)CC(=O)C(C2=NC(C)(C)Cc3ccccc32)=C(O)C1,1.05
5,COc1ccccc1C1/C(=C(/O)c2ccc(OC(C)C)cc2)C(=O)C(=O)N1c1cc(C)on1 (stereo not drawn),1.06
6,COCCNc1nc(-n2nc(C)cc2C)nc2sc3c(c12)CCCC3,3.57 (active)
7,O=C(Oc1cccnc1)c1cc2ccccc2oc1=O,1.24
8,C=CCn1c(N)c(C(=O)OCC(C)C)c2nc3ccccc3nc21,3.79 (active)
9,Cc1cccn2c(=O)c3cc(C(=O)N4COCC4(C)C)n(C)c3nc12,4.96 (active)
10,COc1ccc(OC)c2sc(NC(=O)C3COc4ccccc4O3)nc12 (stereo not drawn),1.19
11,CCC(c1nnnn1Cc1ccco1)N(Cc1cc2cc(OC)ccc2[nH]c1=O)C1CCCCC1 (stereo not drawn),1.39
12,COc1cccc(NC(=O)CN(C)S(=O)(=O)c2ccc(C)cc2)c1,1.1
13,C=CCSc1nc2c(c(=O)[nH]1)C(C(C)C)C(C#N)=C(N)O2 (stereo not drawn),1.06
14,O=c1[nH]nc(Cc2ccccn2)c2ccccc12,1.07
15,N#Cc1c2c(c(N3CCN(CCO)CC3)n3c1nc1ccccc13)CCCC2,1.53
16,c1coc(-c2nc3nc4ccccc4n3nc2-c2ccco2)c1,0.92
17,O=C(NCc1ccccn1)Nc1ccc(F)cc1,1.14
18,Nc1ccc(-c2nnc(-c3ccc(-c4ccccc4)cc3)o2)cc1,3.89 (active)
19,O=C(Nc1nccs1)C1CCCN1S(=O)(=O)c1cccc2cccnc12 (stereo not drawn),1
20,CCc1c(O)nc(SCC(=O)N2CCCCC2)n(-c2ccccc2C)c1=O,1.04
21,O=C(CSc1nnnn1C1CCCC1)Nc1ccc2c(c1)OCCO2,1.11

row,SMILES,fluorescence fold increase
1,O=C(O)C1CCCCC1C(=O)Nc1ccc(Cl)cc1 (stereo not drawn),1.08
2,Cc1cccc(OCc2nnc(SCn3nnc4ccccc4c3=O)o2)c1,1.07
3,Cc1cc(NC(=O)c2cccc(N3C(=O)CCC3=O)c2)no1,1.09
4,Cc1cc(C)c2c(c1)c(C)cc1nnc(SCC(=O)NCc3ccco3)n12,1.45
5,Cc1ccc2nc(-c3ccc(SCC(=O)Nc4cc(C)on4)nc3)[nH]c2c1,3.38 (active)
6,Cc1cc(C)cc(N(CC(=O)Nc2c(C)n(C)n(-c3ccccc3)c2=O)S(C)(=O)=O)c1,1.04
7,C=CCn1c(C(C)NC(=O)CC)nc2ccccc21 (stereo not drawn),1.1
8,CC(C)CCNC(=O)C1CCCN(S(=O)(=O)c2ccc(F)cc2)C1 (stereo not drawn),1.06
9,CCn1c(=N)c(C(=O)NCCCOC)cc2c(=O)n3cccc(C)c3nc21,3.83 (active)
10,CC(C)CCNc1nc(N2CCCC2)c2c(c1C#N)CCN(C)C2,1.63
11,COc1c(O)cccc1-c1nnn(CCC(=O)OCC(=O)c2ccccc2)n1,1.07
12,CCOC(=O)Cc1c(C)nc2c(C#N)c(C)nn2c1C,3.62 (active)
13,CCOc1ccccc1N(CC(=O)NC1CCCCC1)C(=O)CCCC(=O)Nc1ccccn1,1.08
14,CC(NCCO)C(=O)C12CC3CC(CC(C3)C1)C2 (stereo not drawn),1.13
15,CCCCn1nnnc1NCc1cc(OC)c(OC)c(OC)c1,1.07
16,CCS(=O)(=O)N1CCCC(C(=O)NCc2ccc(C)cc2)C1 (stereo not drawn),1.06
17,CC1(C)CC(=O)c2cc(OCC(=O)NCC3CCCO3)ccc2O1 (stereo not drawn),5.06 (active)
18,Cc1cc(C)c2c(n1)nn1c(N3CCN(c4cccc(Cl)c4)CC3)cc(C)nc21,2.17 (active)
19,COc1ccc(N2C(=O)c3cccc4cccc(c34)C2=O)nn1,1.57
20,CCOC(=O)N1CCN(C(=O)c2ccc(S(=O)(=O)c3ccc(C)cc3)c(NC(C)=O)c2)CC1,1.2
21,CCCC(=O)Nc1ccc2c(c1)nc1n2CCSC1,1.21
